What all share (test): NCI-60 one-dose screen, 48 h (100 = growth as untreated, 0 = no growth, -100 = all killed)
Common to all, as to settings: 10 µM unless noted

Assay [1] concerns HCT-15 colon.
Assay [2] has as its system HT29 colon.
Assay [3] deals with SNB-75 CNS.
The test system of assay [4] is SNB-19 CNS.
For assay [5], the system named is U251 CNS.
Assay [6] relates to PC-3 prostate.
Assay [7] deals with SK-MEL-5 melanoma.
Assay [8] deals with UACC-62 melanoma.
In assay [9] the test system is LOX IMVI melanoma.
Assay [10] concerns SK-MEL-28 melanoma.
Assay [11] concerns SK-MEL-2 melanoma.
Assay [12] concerns EKVX NSCLC.
In assay [13] the test system is SN12C renal.
The test system of assay [14] is UO-31 renal.
For assay [15], the system named is TK-10 renal.
Assay [16] deals with ACHN renal.
For assay [17], the system named is CAKI-1 renal.
The test system of assay [18] is CCRF-CEM leukemia.
Assay [19] concerns MOLT-4 leukemia.
The test system of assay [20] is A498 renal.

The results in this text go back to PubChem BioAssay (NCI).

The structures appear in SMILES notation. This is part of a sample that, as a whole, favours compounds with a hit. Of some 83,000 tested, about 20% had one in any assay.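 96-well plates, one dose, 48 hours. Percent growth reported; active if below 10.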 Unmarked numbers belong to inactive results. Active and inactive are the calls of the source.

Regarding `Cc1cccc(NC(=O)Nc2ccc(-c3ccc4c(c3)NC(=O)/C4=C\c3ccc[nH]3)cc2)c1`, the growth in [1] is 66.9%; in assay [2], 99.4%; in assay [3] it was 81.7%; in assay [4], 90.2%; in [5], 74.7%; in assay [6] it was 94%. The growth was 100% in assay [7]; 98.1% in [8]; 78.7% in [9]; 95.9% in assay [10]; 111% in assay [11]; 46.5% in assay [12]. For the same compound, the growth was 100% in [13]; 70.3% in [14]; 93.3% in [15]; 91.1% in assay [16]; 82.6% in [17]; 30.1% in assay [18]. Also, the growth in assay [19] was 53.8%.
Regarding `CCCCCN1C=C/C(=C\C(=O)N(C)c2ccccc2Br)c2ccccc21`, the growth is 102% in [1]; 98.3% in assay [2]; 91.7% in assay [3]; 94.6% in assay [4]; 87.7% in assay [5]; 92.1% in assay [6]. Further, the growth is 94.2% in [7]; 81.6% in [8]; 93.6% in assay [9]; 105% in assay [10]; 109% in assay [11]; 91.2% in assay [12]. The growth in assay [13] is 89.2%; in [14] it was 87.8%; in assay [15] it was 99.7%; in [16] it was 104%; in assay [17], 82.2%; in [18] it was 96%. In addition, in [19], the growth was 89.3%.
As for `C[C@H]1[C@H](C)CC[C@]2(C(=O)NCC#CCN3CCN(C)CC3)CC[C@]3(C)C(=CC[C@@H]4[C@@]5(C)Cc6c([nH]c7ccccc67)C(C)(C)[C@@H]5CC[C@]43C)[C@H]12`, the growth in assay [1] was 47%; in assay [2], 19.3%; in assay [3], 90.1%; in assay [4] it was 83.2%; in [5], 64.3%; in assay [6], 69.8%. The growth in assay [7] is 88.5%; in assay [8] it was 101%; in assay [9], 70.9%; in assay [10] it was 82.3%; in [11], 105%; in [12], 86.5%. The growth is 81.2% in [13]; 67.6% in [14]; 88.8% in assay [15]; 96.3% in assay [16]; 91.9% in [17]; 66.7% in assay [18]. Besides, in assay [19], the growth is 44.6%.
For `COc1cc(C2C3CC4CCCC[C@H]4N3[C@@]3(C(=O)Nc4cc(Cl)ccc43)C2C(=O)c2nc3ccccc3[nH]2)cc(OC)c1OC` (stereo partly drawn), the growth in [1] is 43.3%; in assay [2], 35.6%; in assay [3], 78.8%; in assay [4] it was 72.5%; in assay [5], 56.7%; in assay [6], 43.7%. Also, the growth in [7] was 64.6%; in assay [8] it was 57.5%; in [9], 58.8%; in assay [10], 82.4%; in assay [11] it was 80.5%; in assay [12], 48.6%. Also, the growth in assay [13] is 63.2%; in assay [14], 34.8%; in assay [15] it was 68.8%; in assay [16] it was 56.9%; in assay [17], 30.6%; in assay [18], 42.2%. Besides, in assay [19], the growth was 14%.
With `N#Cc1c(NCc2ccccc2I)sc2c1CCCCC2`, the growth in assay [1] was 94.8%; in [2], 99.8%; in assay [3], 84.8%; in [4], 97.7%; in assay [5] it was 90%; in [6] it was 98.8%. Also, the growth in assay [7] was 98.2%; in [8], 69.5%; in assay [9], 91.1%; in [10] it was 110%; in assay [11] it was 105%; in assay [12], 78.8%. The growth in assay [13] is 96.9%; in assay [14], 79.7%; in [15], 109%; in assay [16] it was 97.7%; in assay [17], 74.8%; in assay [18], 94.4%. In addition, in assay [19], the growth is 84.2%.
Regarding `O=S(=O)(NCCNc1nccc(-c2c(-c3cccc(F)c3)nc3sccn23)n1)c1ccccc1`, the growth in assay [1] is 25.8%; in [2], 23.2%; in [3] it was 71.5%; in [4], 55.9%; in assay [5], 44%; in assay [6], 33.1%. For the same compound, the growth in assay [7] was 19.1%; in [8], 24.9%; in assay [9], 36.3%; in assay [10], 54.3%; in assay [11] it was 51.8%; in assay [12], 53.3%. Further, the growth in assay [13] was 40.3%; in assay [14] it was 15.4%; in assay [15], 59.5%; in assay [16], 26%; in [17] it was 39.1%; in [18] it was 33.6%. Besides, in assay [19], the growth is 16.6%.
As for `Cc1ccc(C(=O)/C(=C/c2ccc([N+](=O)[O-])cc2)SCc2ccc(Cl)cc2)cc1`, the growth in assay [1] was 8.64% (active); in assay [2] it was -22.7% (active); in [3], 84.8%; in assay [4], 34.1%; in [5] it was -56.3% (active); in assay [6], 63.3%. Also, the growth in [7] is 91%; in assay [8] it was 65.9%; in assay [9] it was 0.133% (active); in assay [10], 90.9%; in [11] it was 91.5%; in assay [12], 89%. Also, the growth in assay [13] was 70.3%; in [14], 48.2%; in [15], 90.8%; in assay [16], 91.1%; in [17] it was 74.8%; in assay [20] it was 81%. The growth was 8.74% (active) in assay [18] and 19.8% in assay [19].
`Cc1ccc(NC(C(=O)c2ccccc2)c2ccccc2)cc1` (stereo not drawn): the growth in [1] is 86.4%; in [2], 46.9%; in [3], 66.3%; in assay [4], 47.9%; in assay [5] it was 29.7%; in assay [6], 37.6%. Besides, the growth in assay [7] is 22.1%; in assay [8], 39.1%; in assay [9], 50.5%; in assay [10], 52.8%; in [11], 36.1%; in assay [12] it was 20.5%. Also, the growth in assay [13] is 50.1%; in assay [14], 78.9%; in assay [15] it was 74.6%; in assay [16], 85%; in assay [17], 66.7%; in [18], 65.2%. In addition, the growth in assay [19] is 74.6%.
